# Reference: PubChem BioAssay (NCATS)
# Unmarked numbers belong to inactive results. Results filed as inconclusive are left out. The source made the active and inactive calls. Unless noted, calls come from the whole dose curve; as a rule, active = well fitted curve in either direction with a large enough effect (not every such curve was filed as active); inconclusive = small, poorly fitted or top-dose-only effect, or another doubt; inactive = flat fitted curve, though single readings scatter.
# Tests used:
# [1] = NFAT Signaling Pathway (AID 444); conditions: Jurkat NFAT-bla M1, carbachol, beta-lactamase ratio, 5 h; at 17.2 µM (top of the series) unless noted;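 note: carbachol stimulus at about its EC50 of 1 µM final; % is set by controls: 0 for no effect and ±100 for the full control effect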
# Method in brief: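 Jurkat cells with NFAT-driven β-lactamase reporter and co-expressed M1 receptor, stimulated with carbachol (final 1 uM, ~EC50), compound titration, 5 h at 37 °C. CCF4 loaded 1 h at RT; 460/530 nm ratio gave %activity and AC50.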
# [2] = target: Glucocorticoid receptor (Homo sapiens) (UniProt P04150); experiment: GR-GFP Redistribution (AID 450;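 active = compounds whose dose series gives a full or clear partial fitted curve of increased nuclear translocation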; note: potency is the fitted concentration of half-maximal effect)
# [3] = Stat Signaling Pathway (AID 446); conditions: ME-180 SIE beta-lactamase reporter, IL-6 stimulated, 5 h; at 17.2 µM (top of the series) unless noted;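 note: ME-180 cervical cancer cells given 40 pM IL-6 alongside compound; SIE-controlled beta-lactamase reporter measured as 460/530 nm FRET emission ratio; % is set by controls: 0 for no effect and ±100 for the full control effect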
# Method in brief: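 Reporter line: ME-180 cervical carcinoma, SIE-beta-lactamase. Treatment: compound with 40 pM IL-6, 5 hrs, 37 C, in low-serum OPTI-MEM with 10 mM HEPES pH 7.3. Detection: 460/530 nm fluorescence.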
# [4] = qHTS Assay for Identification of Small Molecule Agonists for Hypoxia Response Element Signaling Pathway (AID 914; active = well fitted activation curve with a large enough effect in the signal ratio, with a control signal flat, not every such curve was filed as active; the % refers to the signal ratio; note: potency is the fitted concentration of half-maximal effect); conditions: ME-180 HRE-bla reporter, beta-lactamase ratio, CoCl2, 17 h; activation: active compounds read high
# Method in brief: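 qHTS titration; ME-180 HRE-bla cells; EC50 CoCl2 co-treatment, 17 h at 37 degrees Celsius; CCF4 dye, ex 405nm, em 460nm and 530nm; %Activity from ratio; AC50.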
# [5] = target: Glucocorticoid receptor (Homo sapiens) (UniProt P04150); experiment: GR-EFC Redistribution (AID 451; calls by dose curve; note: potency is the fitted concentration of half-maximal effect); conditions: CHO-K1 GR-EFC translocation, beta-gal luminescence, 2 h
# Method in brief: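 CHO-K1 cells expressing nuclear EA and GR-ED fragments of b-gal; compounds titrated up to 46 uM final, 2 h at 37 C. GR nuclear translocation read as complemented b-gal luminescence after 1 h RT detection.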
# [6] = target: Mitogen-activated protein kinase 10 (Mus musculus) (UniProt Q61831); experiment: JNK3 AlphaScreen Assay (AID 530);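 note: kinase came from lysate of stimulated human HepG2 cells; signal reports phosphorylation of biotinylated GST-cJun 1-79 at Ser73 with 10 µM ATP; % is set by controls: 0 for no effect and ±100 for the full control effect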
# Method in brief: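 Pre-activated (IL-1β/TNFα) JNK3 in HepG2 lysates phosphorylates biotin-GST-cJun(1-79), 10 uM ATP; anti-phospho-cJun(Ser73) AlphaScreen read at room temperature, pH 7.6 Tris buffer. Compounds pre-incubated 15 min as titrations.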
# [7] = target: 3',5'-cyclic-AMP phosphodiesterase 4B (Homo sapiens) (UniProt Q07343); experiment: qHTS Assay for Inhibitors of PDE-IV (AID 607; active = well fitted activation curve with a large enough effect in the main read-out, with a control signal flat, not every such curve was filed as active; note: % of control where 0% means no effect)
# Method in brief: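 Cell-based read-out of cAMP via a modified cyclic nucleotide-gated channel and membrane potential dye (535/590 nm) in HEK293 cells expressing PDE4 endogenously. Compounds tested up to 22.9 uM final; 100 uM RO 20-1724 reference.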
# [8] = target: Guanine nucleotide-binding protein G(i) subunit alpha-1 (Homo sapiens) (UniProt P63096); experiment: qHTS Assay for Inhibitors of RGS12 GoLoco Motif Activity (Green Fluorophore) (AID 879; active = well fitted curve in the direction sought with a large enough effect; an effect the other way counts as inactive or inconclusive;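 note: 0% = labeled peptide with Gαi1 and full inhibition = labeled peptide alone without protein; negative values mean loss of peptide binding seen as reduced polarization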)
# Method in brief: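 Fluorescence polarization assay: 50 nM Gαi1 with 10 nM FITC-labeled RGS12 GoLoco peptide in 10 mM Tris pH 7.5, 150 mM NaCl, 0.1 mM GDP, 0.05% NP40, 10 min at room temperature with compound.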
# [9] = qHTS Assay for Identification of Small Molecule Antagonists for NFkB Signaling Pathway (AID 895; active = well fitted inhibition curve with a large enough effect in the signal ratio, with a control signal flat, not every such curve was filed as active; the % refers to the signal ratio; note: potency is the fitted concentration of half-maximal effect)
# Method in brief: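 ME-180 NFkB-bla cells (beta-lactamase under NFkB response element), plated overnight, treated with compound then 10 pM TNF alpha (about EC50) for 5 hrs at 37 C. LiveBLAzer FRET read at 460/530 nm emission, 405 nm excitation.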
# [10] = qHTS Assay for Identification of Small Molecule Agonists for Thrombopoietin (TPO) Signaling Pathway (AID 917; active = well fitted curve in the direction sought with a large enough effect; an effect the other way counts as inactive or inconclusive; note: % is set by controls: 0 for no effect and ±100 for the full control effect)
# Method in brief: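 Luminescence from a Glycoprotein IIb promoter–driven luciferase reporter served as read-out in murine Ba/F3 cells carrying the human TPO receptor. Cells, deprived of IL-3 overnight, received compounds with 26 pM TPO and were incubated 24 hrs at 37 C.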
# [11] = target: Muscarinic acetylcholine receptor M1 (Rattus norvegicus) (UniProt P08482); experiment: qHTS Assay for Antagonists of Acetylcholine Muscarinic M1 Receptor: Kinetic Measurement of Intracellular Calcium Response (AID 943; active = well fitted curve in the direction sought with a large enough effect; an effect the other way counts as inactive or inconclusive;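 note: Fluo-4 calcium signal as peak divided by basal fluorescence over 4 min; nearly all actives have a fitted effect of over 75% in size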)
# Method in brief: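 Rat M1-CHO cells, 2000/well, overnight → Fluo-4 no-wash dye with probenecid, 1 h 37C → compound 10 min, room temp → basal read 6 s → carbachol EC80 (100 nM) → 4 min kinetic read; peak/basal.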
# [12] = target: Pyruvate kinase (Leishmania mexicana) (UniProt Q27686); experiment: qHTS Validation Assay for Inhibitors of Leishmania Mexicana Pyruvate Kinase (AID 945; active = well fitted curve in the direction sought with a large enough effect; an effect the other way counts as inactive or inconclusive;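 note: 0% = DMSO only neutral control wells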)
# Method in brief: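 Read-out: luminescence from PKLight stop/detection reagent, data normalized to DMSO. Reaction: 0.2 nM E451W LmPYK, 0.5 mM PEP, 0.1 mM ADP, pH 7.2, 1 h room temperature.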
# [13] = target: Pyruvate kinase PKM (Homo sapiens) (UniProt P14618); experiment: qHTS Assay for Activators of Human Muscle Pyruvate Kinase (AID 954; active = well fitted curve in the direction sought with a large enough effect, not every such curve was filed as active;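 note: 0% = uninhibited enzyme and -100% = no enzyme or full thiadiazolimine inhibition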)
# Method in brief: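 Human PKM2 activity is measured as ATP generation, detected by luciferase-coupled luminescence. The enzyme (0.1 nM) acts on 0.5 mM PEP and 0.1 mM ADP for 1 h at ambient temperature; data are normalized to uninhibited and full-inhibition wells.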
# [14] = target: Alpha-galactosidase A (Homo sapiens) (UniProt P06280); experiment: Counterscreen for Glucocerebrosidase Inhibitors: qHTS Assay for Human alpha-Galactosidase at pH 4.5 (AID 992; active = well fitted curve in the direction sought with a large enough effect; an effect the other way counts as inactive or inconclusive; note: 0% is about no effect)
# Method in brief: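 Quantitative HTS: compounds tested from 0.7 nM up to 77 uM against 2 nM enzyme with 80 uM 4-MU alpha-D-galactopyranoside. The 20 min room-temperature reaction is stopped with 1M NaOH/1M glycine, pH 10.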
# [15] = target: alpha-glucosidase (Oryza sativa, rice) (UniProt Q653V4); experiment: Counterscreen for Glucocerebrosidase Inhibitors: qHTS Assay for Rice alpha-Glucosidase at pH 5.0 (AID 997; active = well fitted curve in the direction sought with a large enough effect; an effect the other way counts as inactive or inconclusive;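 note: 0% = full activity with enzyme and -100% = basal without enzyme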)
# Method in brief: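 Rice alpha-glucosidase (4 nM final) with 400 uM 4-methylumbelliferyl-alpha-D-glucopyranoside in citrate buffer pH 5.0, 20 min at room temperature, stopped at pH 10; fluorescence 365/440 nm, compounds 0.7 nM–77 uM, AC50 from Hill fits.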
# Sequence of Glucocorticoid receptor (Homo sapiens) (P04150 whole entry, looked up, the tested form may be a part): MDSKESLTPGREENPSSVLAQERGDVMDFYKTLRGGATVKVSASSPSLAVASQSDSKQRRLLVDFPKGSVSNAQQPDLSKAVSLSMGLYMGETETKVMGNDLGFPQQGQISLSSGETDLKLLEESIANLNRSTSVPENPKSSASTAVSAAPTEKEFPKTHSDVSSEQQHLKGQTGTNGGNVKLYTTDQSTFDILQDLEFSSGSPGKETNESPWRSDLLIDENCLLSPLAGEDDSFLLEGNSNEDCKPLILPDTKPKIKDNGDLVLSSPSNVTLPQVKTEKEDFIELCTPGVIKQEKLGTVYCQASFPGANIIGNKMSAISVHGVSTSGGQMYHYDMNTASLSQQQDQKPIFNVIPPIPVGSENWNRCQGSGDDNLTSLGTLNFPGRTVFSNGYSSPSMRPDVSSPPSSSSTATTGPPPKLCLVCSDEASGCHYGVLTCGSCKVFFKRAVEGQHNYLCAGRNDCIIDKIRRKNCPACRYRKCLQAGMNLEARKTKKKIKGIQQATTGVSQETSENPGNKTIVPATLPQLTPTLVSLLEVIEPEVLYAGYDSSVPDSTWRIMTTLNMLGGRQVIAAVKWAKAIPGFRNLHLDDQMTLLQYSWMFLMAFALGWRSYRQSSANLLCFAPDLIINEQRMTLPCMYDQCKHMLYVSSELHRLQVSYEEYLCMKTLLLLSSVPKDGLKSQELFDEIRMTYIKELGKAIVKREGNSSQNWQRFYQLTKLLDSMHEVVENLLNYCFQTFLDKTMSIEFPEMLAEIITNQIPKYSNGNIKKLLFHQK
# Sequence of 3',5'-cyclic-AMP phosphodiesterase 4B (Homo sapiens) (Q07343 whole entry, looked up): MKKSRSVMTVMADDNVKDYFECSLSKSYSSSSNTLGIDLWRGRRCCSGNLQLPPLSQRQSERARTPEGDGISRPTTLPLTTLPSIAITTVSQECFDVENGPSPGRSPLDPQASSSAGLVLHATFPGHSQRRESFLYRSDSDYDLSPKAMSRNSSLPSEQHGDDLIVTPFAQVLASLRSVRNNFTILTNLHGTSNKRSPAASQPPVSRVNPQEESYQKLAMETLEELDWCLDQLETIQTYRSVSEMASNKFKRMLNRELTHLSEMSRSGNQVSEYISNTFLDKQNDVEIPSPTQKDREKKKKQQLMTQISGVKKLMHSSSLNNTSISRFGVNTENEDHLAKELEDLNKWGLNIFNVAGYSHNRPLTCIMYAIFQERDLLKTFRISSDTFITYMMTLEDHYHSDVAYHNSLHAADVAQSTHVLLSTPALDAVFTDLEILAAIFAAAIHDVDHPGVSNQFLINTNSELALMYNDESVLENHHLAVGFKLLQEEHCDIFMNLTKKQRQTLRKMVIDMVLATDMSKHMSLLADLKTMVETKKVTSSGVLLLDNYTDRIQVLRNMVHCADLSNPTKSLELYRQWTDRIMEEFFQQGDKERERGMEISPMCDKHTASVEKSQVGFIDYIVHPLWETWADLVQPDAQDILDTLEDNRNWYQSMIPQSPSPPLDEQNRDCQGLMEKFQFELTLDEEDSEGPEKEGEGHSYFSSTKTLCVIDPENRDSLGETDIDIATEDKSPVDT
# Sequence of Pyruvate kinase PKM (Homo sapiens) (P14618 whole entry, looked up): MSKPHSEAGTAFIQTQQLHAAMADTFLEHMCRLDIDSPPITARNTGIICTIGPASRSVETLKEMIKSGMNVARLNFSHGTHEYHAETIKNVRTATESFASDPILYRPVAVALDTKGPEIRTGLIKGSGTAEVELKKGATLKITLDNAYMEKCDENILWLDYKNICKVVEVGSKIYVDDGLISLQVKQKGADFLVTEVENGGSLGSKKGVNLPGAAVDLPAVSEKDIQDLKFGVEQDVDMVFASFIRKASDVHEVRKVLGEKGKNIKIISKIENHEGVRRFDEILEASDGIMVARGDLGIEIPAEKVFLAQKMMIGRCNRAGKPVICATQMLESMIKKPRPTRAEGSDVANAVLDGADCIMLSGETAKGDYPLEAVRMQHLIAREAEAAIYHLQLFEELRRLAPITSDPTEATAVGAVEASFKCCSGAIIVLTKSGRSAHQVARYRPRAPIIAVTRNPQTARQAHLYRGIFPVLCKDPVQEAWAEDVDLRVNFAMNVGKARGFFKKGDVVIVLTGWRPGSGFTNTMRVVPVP
# Sequence of Muscarinic acetylcholine receptor M1 (Rattus norvegicus) (P08482 whole entry, looked up): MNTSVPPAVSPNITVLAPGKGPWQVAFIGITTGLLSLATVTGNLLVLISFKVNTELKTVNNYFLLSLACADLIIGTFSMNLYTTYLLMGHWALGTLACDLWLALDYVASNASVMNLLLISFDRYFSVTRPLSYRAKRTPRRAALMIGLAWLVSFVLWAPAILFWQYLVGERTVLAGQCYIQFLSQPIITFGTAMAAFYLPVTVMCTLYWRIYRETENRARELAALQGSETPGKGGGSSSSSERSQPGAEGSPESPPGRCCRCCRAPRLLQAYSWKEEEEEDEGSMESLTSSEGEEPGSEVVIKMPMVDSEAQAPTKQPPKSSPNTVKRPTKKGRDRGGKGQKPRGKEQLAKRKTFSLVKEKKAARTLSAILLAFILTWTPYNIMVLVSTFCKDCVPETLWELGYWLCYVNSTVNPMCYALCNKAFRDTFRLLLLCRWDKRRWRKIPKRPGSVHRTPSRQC
# Sequence of Alpha-galactosidase A (Homo sapiens) (P06280 whole entry, looked up): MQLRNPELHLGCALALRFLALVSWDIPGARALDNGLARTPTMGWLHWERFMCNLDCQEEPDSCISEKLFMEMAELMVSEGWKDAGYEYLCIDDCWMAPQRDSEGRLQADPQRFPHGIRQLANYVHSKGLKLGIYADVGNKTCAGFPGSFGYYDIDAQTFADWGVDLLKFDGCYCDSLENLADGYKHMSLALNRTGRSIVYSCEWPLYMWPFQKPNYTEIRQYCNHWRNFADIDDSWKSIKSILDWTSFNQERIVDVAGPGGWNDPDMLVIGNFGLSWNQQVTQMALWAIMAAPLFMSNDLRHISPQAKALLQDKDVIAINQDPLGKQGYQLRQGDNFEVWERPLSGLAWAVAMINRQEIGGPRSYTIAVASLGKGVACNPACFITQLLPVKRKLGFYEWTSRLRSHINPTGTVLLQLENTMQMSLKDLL
# Sequence of Guanine nucleotide-binding protein G(i) subunit alpha-1 (Homo sapiens) (P63096 whole entry, looked up): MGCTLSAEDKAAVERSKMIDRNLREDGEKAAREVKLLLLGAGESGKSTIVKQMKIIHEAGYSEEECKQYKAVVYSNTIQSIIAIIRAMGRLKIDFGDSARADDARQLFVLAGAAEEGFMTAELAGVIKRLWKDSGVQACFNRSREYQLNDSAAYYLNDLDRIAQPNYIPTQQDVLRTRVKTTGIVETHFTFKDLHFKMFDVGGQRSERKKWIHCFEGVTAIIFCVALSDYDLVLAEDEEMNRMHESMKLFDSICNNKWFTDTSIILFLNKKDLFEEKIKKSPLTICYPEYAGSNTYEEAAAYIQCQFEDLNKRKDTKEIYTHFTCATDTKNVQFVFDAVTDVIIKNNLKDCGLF
# Sequence of Pyruvate kinase (Leishmania mexicana) (Q27686 2-499 E452W): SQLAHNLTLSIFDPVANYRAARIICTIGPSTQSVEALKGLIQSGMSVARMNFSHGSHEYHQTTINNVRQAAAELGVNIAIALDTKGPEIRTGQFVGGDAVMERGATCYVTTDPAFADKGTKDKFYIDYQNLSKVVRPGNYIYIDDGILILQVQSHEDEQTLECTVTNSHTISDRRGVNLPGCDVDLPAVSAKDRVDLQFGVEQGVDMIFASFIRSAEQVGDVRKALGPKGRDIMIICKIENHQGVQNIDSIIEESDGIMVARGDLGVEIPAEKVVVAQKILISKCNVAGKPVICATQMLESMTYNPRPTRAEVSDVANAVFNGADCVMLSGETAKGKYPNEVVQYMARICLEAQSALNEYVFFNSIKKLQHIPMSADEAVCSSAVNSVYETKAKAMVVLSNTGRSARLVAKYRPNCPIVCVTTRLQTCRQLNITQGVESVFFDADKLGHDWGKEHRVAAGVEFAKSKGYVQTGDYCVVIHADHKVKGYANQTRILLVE
compound,measurement,setting,value
Cc1c(NC(=O)c2coc(=O)c(Br)c2)c(=O)n(-c2ccccc2)n1C,"activity change, negative = inhibition",[1],-128% (active)
same,Potency,[2],> 20.6 µM
C#CCSC1=C(C#N)C(c2cccs2)C(C(=O)OCC)=C(C)N1 (configuration not stated),"activity change, negative = inhibition",[1],-26.3%
same,Potency,[2],> 20.6 µM
N#Cc1ccc(-c2ccc(OCC(O)Cn3nnc4ccccc43)cc2)cc1 (configuration not stated),"activity, negative = inhibition",[3],-29.1%
same,Potency,[2],> 20.6 µM
CCOC(=O)c1cc2c(=O)n3cccc(C)c3nc2n(C)c1=N,"activity change, negative = inhibition",[1],-13%
same,Potency,[2],> 20.6 µM
same,Potency,[4],6.31 µM (active)
Nc1nnnn1/N=C/c1ccco1,"activity, negative = inhibition",[3],-1.38%
same,Potency,[2],> 20.6 µM
Cc1ccc2nc(C(F)(F)F)c(C#N)c(N)c2c1,"activity, negative = inhibition",[3],-100% (active)
same,Potency,[2],> 20.6 µM
C=CCn1c(N)c(C(=O)Nc2ccccc2)c2nc3ccccc3nc21,"activity change, negative = inhibition",[1],-5.29%
same,Potency,[2],> 20.6 µM
same,Potency,[4],5.01 µM (active)
CN(C)c1ccc(NC(=O)c2sc(SCC(=O)Nc3nccs3)nc2N)cc1,"activity change, negative = inhibition",[1],2.32%
same,Potency,[2],> 20.6 µM
CCOC(=O)CSc1nc(N)c(C(=O)Nc2ccc(N(C)C)cc2)s1,"activity change, negative = inhibition",[1],0.0938%
same,Potency,[2],> 20.6 µM
O=C(Oc1oc(-c2ccco2)nc1C=Nc1ccccc1)c1ccoc1,"activity change, negative = inhibition",[1],-123% (active)
same,Potency,[2],> 20.6 µM
Cc1cc(-c2cc(-c3ccc(Cl)cc3)nc(N)c2C#N)co1,"activity change, negative = inhibition",[1],14.5%
same,Potency,[2],> 20.6 µM
same,Potency,[4],7.94 µM (active)
COc1ccc(C(=O)CSC2=C(C#N)C3(CCCCC3)C(C#N)=C(N)N2)cc1,"activity change, negative = inhibition",[1],14.6%
same,Potency,[2],> 20.6 µM
O=C(Oc1oc(-c2ccco2)nc1C=Nc1ccccc1)c1ccco1,"activity change, negative = inhibition",[1],-124% (active)
same,Potency,[2],> 20.6 µM
COc1ccc(-c2nnc3sc(-c4ccccc4OC)nn23)cc1,"activity change, negative = inhibition",[1],-23.6%
same,Potency,[2],> 20.6 µM
Cc1ccc(NC(=O)CSC2=C(C#N)C(c3ccc4c(c3)OCO4)CC(=O)N2)cc1C (configuration not stated),"activity change, negative = inhibition",[1],-0.339%
same,Potency,[2],> 20.6 µM
CCN(CC)c1ccc(-c2nn3c(-c4cccnc4)nnc3s2)cc1,"activity, negative = inhibition",[3],-29.8%
same,Potency,[2],> 20.6 µM
O=C(COc1ccc(-c2nnc(N3CCCCC3)c3ccccc23)cc1)N1CCCCC1,"activity change, negative = inhibition",[1],-4.72%
same,Potency,[2],> 20.6 µM
Nc1ncnc2c1ncn2[C@@H]1O[C@@H](CO)[C@H](O)[C@@H]1O,"activity change, negative = inhibition",[1],4.32% [at 38 µM]
same,Potency,[2],> 46 µM
same,Potency,[5],> 46 µM
same,Potency,[6],inactive
same,Potency,[7],inactive
same,outcome,[8],inactive
same,Potency,[9],4.47 µM (active)
same,Potency,[10],inactive
same,Potency,[11],inactive
same,Potency,[12],inactive
same,outcome,[13],inactive
same,outcome,[14],inactive
same,outcome,[15],inactive
COc1ccccc1-c1nn2c(-c3ccc(C(C)(C)C)cc3)nnc2s1,"activity change, negative = inhibition",[1],-12.3%
same,Potency,[2],> 20.6 µM
